From ChEMBL document CHEMBL3988442, “University of Dundee, Small-Polar-MMV Screening Library” (2021)
Screen size: about 67,000 compounds; about 300 (0.45%) showed an effect of 50% or more. What follows is part of a selection rich in strong results, with near analogues and random picks from the rest.

target: Polyketide synthase Pks13 (Mycobacterium tuberculosis (strain ATCC 25618 / H37Rv)) (UniProt I6X8D2); assay: Mycobacterium tuberculosis Polyketide synthase 13 Thioesterase (PKS13); assay type: functional; parameters: scale not given: in the data most compounds retested in dose-response had high values; settings: 30 µM
Sequence (I6X8D2 whole entry): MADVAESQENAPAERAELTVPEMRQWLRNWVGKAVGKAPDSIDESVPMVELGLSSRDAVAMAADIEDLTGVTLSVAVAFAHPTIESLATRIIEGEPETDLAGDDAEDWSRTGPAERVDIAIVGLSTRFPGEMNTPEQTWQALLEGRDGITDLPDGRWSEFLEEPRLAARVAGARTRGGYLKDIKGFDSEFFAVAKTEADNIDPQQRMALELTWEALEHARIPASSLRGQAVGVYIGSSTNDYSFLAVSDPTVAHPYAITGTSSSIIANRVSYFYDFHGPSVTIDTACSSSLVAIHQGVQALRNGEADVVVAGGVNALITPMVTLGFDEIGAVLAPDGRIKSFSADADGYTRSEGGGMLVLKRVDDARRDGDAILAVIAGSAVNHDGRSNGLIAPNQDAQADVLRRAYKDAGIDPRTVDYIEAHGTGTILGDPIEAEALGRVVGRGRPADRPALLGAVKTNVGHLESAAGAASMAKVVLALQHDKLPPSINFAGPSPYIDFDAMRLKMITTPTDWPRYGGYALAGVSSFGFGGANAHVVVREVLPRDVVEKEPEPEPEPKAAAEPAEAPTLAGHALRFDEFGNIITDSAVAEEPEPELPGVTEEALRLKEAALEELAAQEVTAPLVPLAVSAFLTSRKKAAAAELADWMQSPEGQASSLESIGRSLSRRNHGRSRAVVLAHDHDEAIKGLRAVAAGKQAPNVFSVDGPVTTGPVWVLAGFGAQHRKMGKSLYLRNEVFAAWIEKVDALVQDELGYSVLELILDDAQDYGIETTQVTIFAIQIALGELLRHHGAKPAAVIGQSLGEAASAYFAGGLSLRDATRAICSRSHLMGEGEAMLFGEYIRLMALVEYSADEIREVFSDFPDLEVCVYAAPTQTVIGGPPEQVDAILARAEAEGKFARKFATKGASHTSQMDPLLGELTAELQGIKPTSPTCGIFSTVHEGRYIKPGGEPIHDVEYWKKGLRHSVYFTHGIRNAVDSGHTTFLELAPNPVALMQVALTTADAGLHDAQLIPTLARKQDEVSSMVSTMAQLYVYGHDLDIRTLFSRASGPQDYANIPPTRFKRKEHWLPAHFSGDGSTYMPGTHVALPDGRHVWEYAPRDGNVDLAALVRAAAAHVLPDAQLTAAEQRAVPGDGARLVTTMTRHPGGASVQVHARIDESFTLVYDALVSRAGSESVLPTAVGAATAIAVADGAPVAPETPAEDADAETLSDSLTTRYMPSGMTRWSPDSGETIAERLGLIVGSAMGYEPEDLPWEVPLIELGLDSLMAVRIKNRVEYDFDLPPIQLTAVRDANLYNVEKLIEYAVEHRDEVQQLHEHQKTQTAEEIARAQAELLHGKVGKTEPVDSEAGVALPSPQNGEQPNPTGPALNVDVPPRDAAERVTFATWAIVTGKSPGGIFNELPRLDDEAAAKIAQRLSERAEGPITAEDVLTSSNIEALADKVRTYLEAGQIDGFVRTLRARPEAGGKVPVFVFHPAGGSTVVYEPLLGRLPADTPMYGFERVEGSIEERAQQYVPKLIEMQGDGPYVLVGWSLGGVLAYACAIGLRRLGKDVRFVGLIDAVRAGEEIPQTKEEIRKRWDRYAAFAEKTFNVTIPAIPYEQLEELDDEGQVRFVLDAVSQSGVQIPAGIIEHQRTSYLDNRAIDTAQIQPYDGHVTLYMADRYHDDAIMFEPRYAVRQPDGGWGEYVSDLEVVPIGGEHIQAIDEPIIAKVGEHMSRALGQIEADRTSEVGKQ

Row | Compound | Percent Effect [%]
1 | O=C(c1ccco1)N1C[C@H]2CCCN(CC3CCOCC3)[C@H]2C1 | 0.0598
2 | Cc1nccn1CC1CCCN1CCCc1nc(-c2cccs2)no1 (stereo not given) | -4.96
3 | COCCN1C[C@@H]2CN(c3ncccn3)C[C@@H]2C1=O | 54.8
4 | O=C(c1ccc(-n2cncn2)cc1)N1CCN(c2cnccn2)CC1 | -11.1
5 | Cn1cc(CN2C[C@H]3CCC[C@@H](CNc4nccn4C)[C@H]3C2)cn1 | -23.6
6 | Cc1noc(C)c1CN1C(=O)[C@H]2CC[C@@H]1CN(Cc1cccnc1N)C2 | -20
7 | c1ccc(CN2CCN3C[C@H](Oc4cccnc4)C[C@H]3C2)nc1 | -35.4
8 | CN(C(=O)c1ccc(-n2ncc(C#N)c2N)cc1)C1CCCC1 | -1.63
9 | CC(=O)N1CCC(c2cc(C(F)(F)F)nc3nccn23)CC1 | 57.5
10 | CCC1(C)Cc2ccccc2-c2nc(NCCO)nc(O)c21 (stereo not given) | 55.8
11 | Cc1ccc2[nH]c(CO[C@H]3CN(C(=O)C4CC4)C[C@H]3F)nc2c1 | 17.3
12 | Cc1ccc(Cl)cc1NC(=O)C1CC(=O)N(Cc2ccccn2)C1 (stereo not given) | -5.88
13 | CS(=O)(=O)N1C[C@@H]2CC[C@H](C1)N(CCC(=O)NCc1ccco1)C2 | -13.4
14 | CCS(=O)(=O)N1CCC(CSc2ccccc2)C1 (stereo not given) | 9.93
15 | Cc1cccc(CNc2cncc(-n3cccn3)n2)c1 | -60.2
16 | CC(=O)N1CCCC1c1ccc(-c2c(C)noc2C)cn1 (stereo not given) | -29.1
17 | COCCCC1CCN([C@@H]2c3ccccc3C3(CCNCC3)[C@H]2O)CC1 | -6.55
18 | O=C1NC(c2ccccc2)=N[C@@]12CC[C@@H]1CN(Cc3nccs3)C[C@@H]12 | 23.9
19 | Cc1ccc(-c2nnc([C@H]3CCN(C4CCC4)C3)o2)cc1 | 11.8
20 | CCc1nc(C2CCCN2C(=O)c2ncoc2CC)no1 (stereo not given) | -6.87
21 | CNC(=O)c1cnc(/C=C/c2cc(OC)cc(OC)c2)s1 | 54.2
22 | Cn1cc(NC(=O)c2cc[nH]n2)cc(Cl)c1=O | 70.5
23 | CC(C)N1CCO[C@H]2CN(C(=O)c3ccsc3)C[C@H]21 | -16
24 | Cc1cccc(-c2ccc(C(=O)NCC(C)(C)C(N)=O)c(=O)[nH]2)c1 | 57.5
25 | Cn1nc(C2CCNC2)c2c(C(=O)NCC(F)(F)F)cc(C3CC3)nc21 (stereo not given) | -7.7
26 | Cc1ccc(N2CCO[C@H]3CN(Cc4cc(C)on4)CC[C@H]3C2=O)cn1 | -3.21
27 | CS(=O)(=O)N1CCN2C(=O)N(C3CCCCC3)C[C@H]2C1 | 3.48
28 | Cc1cnc2c(C(=O)N3CCCC(OCc4ccccn4)C3)cnn2c1 (stereo not given) | 81.5
29 | CN1CCCC1c1ccnc(C(=O)N(C)C2CCCCC2)c1 (stereo not given) | 5.64
30 | CNC(=O)c1cc2c(nc1NCC(C)C)CCN(c1ncccn1)CC2 | 16.7
